The values below come from PubChem BioAssay (Tox21).

The target in one experiment is Aromatase (Homo sapiens) (UniProt P11511). In words: qHTS assay to identify aromatase inhibitors (AID 743083). Also: nearly all actives have a fitted effect of over 55% in size. Also: potency is read from the fitted curve at half-maximal effect.
The target in experiment [1] is Aryl hydrocarbon receptor (Homo sapiens) (UniProt P35869). In words: qHTS assay to identify small molecule that activate the aryl hydrocarbon receptor (AhR) signaling pathway (AID 743085). Also: nearly all actives have a fitted effect of over 15% in size. Also: potency is read from the fitted curve at half-maximal effect. In short, it runs like this:
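24 h compound exposure, 37C, HepG2-derived HG2L7.5c1 cells with DRE-responsive luciferase. Readouts: fluorescence viability, then luminescence at room temperature after 30 min.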

The target in experiment [2] is Acetylcholinesterase (Homo sapiens) (UniProt P22303). In words: Acetylcholinesterase (AChE) small molecule antagonists: colormetric cell-based qHTS assay (AID 1347395; calls by dose curve; also: nearly all actives have a fitted effect of over 30% in size). The essentials: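 In this cell-based qHTS, attached SH-SY5Y cells were treated with test chemicals for 30 min, after which acetylthiocholine hydrolysis was followed by DTNB colour development over 90 min at 37 C.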
Acetylcholinesterase (Homo sapiens), sequence (P22303 whole entry, looked up): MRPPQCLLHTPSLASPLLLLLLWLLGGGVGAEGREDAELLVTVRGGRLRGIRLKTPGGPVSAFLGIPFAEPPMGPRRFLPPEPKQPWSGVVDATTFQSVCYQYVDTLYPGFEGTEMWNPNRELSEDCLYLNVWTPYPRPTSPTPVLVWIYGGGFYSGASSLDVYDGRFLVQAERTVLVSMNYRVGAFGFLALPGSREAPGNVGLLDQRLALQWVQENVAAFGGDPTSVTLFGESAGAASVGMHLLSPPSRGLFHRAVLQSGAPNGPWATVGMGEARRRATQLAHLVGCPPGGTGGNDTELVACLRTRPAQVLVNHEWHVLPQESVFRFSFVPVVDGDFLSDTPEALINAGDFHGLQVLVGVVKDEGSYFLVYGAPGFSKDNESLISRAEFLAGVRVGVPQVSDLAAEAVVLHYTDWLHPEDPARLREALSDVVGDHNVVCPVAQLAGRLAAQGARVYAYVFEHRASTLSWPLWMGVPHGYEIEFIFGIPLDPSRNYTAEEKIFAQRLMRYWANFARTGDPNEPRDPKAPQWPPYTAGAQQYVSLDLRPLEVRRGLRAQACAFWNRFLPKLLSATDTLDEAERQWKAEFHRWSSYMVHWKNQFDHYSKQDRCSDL

Experiment [3] shares this target. As to the kind of experiment: Acetylcholinesterase (AChE) small molecule antagonists: enzyme-based qHTS assay (AID 1347397; calls by dose curve; also: nearly all actives have a fitted effect of over 55% in size). Particulars: Potency: AChE enzyme activity inhibition; outcome: AChE enzyme activity inhibition. In short, it runs like this:
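Colorimetric DTNB readout of acetylthiocholine hydrolysis, 10 min at room temperature, after 30 min room-temperature exposure of 50 mU/mL recombinant human enzyme to compound; DMSO vehicle control.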

Experiment [4] has the same target. In words: Acetylcholinesterase (AChE) small molecule antagonists: fluorescence cell-based qHTS assay (AID 1347398; calls by dose curve; also: nearly all actives have a fitted effect of over 50% in size). The note with it: Potency: AChE activity; outcome: AChE activity. The essentials:
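Cellular AChE activity read as thiocholine from acetylthiocholine hydrolysis, detected by Thiolite Green fluorescence at 490/520 nm after 40 min at room temperature. Compounds were pre-incubated 30 min at 37 C on adherent SH-SY5Y cells.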

Experiment [5] in a line: qHTS assay for small molecule disruptors of the mitochondrial membrane potential - cell viability (AID 720634; calls by dose curve;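 also: human HepG2 liver cancer cells; series mostly up to about 83 µM; nearly all actives have a fitted effect of over 20% in size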). In short, it runs like this:
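Cytotoxicity was measured by ATP quantitation in HepG2 wells that had first been treated with compound for 1 hr and stained with m-MPI dye; CellTiter-Glo incubation was 30 min at room temperature.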

Experiment [6] in a line: qHTS assay to test for compound auto fluorescence at 590 nm (red) in HepG2 cells (AID 720674). In short, it runs like this: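 Red autofluorescence (Ex/Em 540/590 nm, Rose Bengal sodium equivalents) was measured in HepG2 cells, 2,000 per well in MEM plus 10% FBS, plated overnight at 37 C. Readings were taken 1 hr after adding 23 nL compound or DMSO, at 37 C and 5% CO2.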

A short description of experiment [7]: qHTS assay to test for compound auto fluorescence at 460 nm (blue) in HEK293 cells (AID 720678). The essentials: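 Blue-channel (Ex/Em 405/460 nm) intensity measured in HEK293 cultures after overnight compound exposure at 37C; signal expressed relative to triamterene. Cells plated 2,000 per well in 10% dialyzed FBS medium and allowed 4-5 hr to attach.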
Experiment [8] in a line: qHTS assay to test for compound auto fluorescence at 535 nm (green) in HEK293 cells (AID 720680).
Experiment [9] in a line: qHTS assay to test for compound auto fluorescence at 460 nm (blue) in HEK293 cell free culture (AID 720681). The essentials:
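Blue fluorescence (Ex 405/Em 460 nm, triamterene-equivalent) was read immediately after pin transfer of compound or DMSO into medium (DMEM, 10% FBS) without cells.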

The nature of experiment [10]: qHTS assay to test for compound auto fluorescence at 535 nm (green) in HEK293 cell free culture (AID 720682). In short, it runs like this:
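Measurement is a direct plate read of green fluorescence (485 nm in, 535 nm out) after compound addition to serum-supplemented DMEM lacking cells, with fluorescein used to express intensities.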

Experiment [11] can be described thus: qHTS assay to test for compound auto fluorescence at 590 nm (red) in HEK293 cell free culture (AID 720683). The essentials:
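Red-channel autofluorescence of compounds in culture medium (DMEM, 10% FBS), no cells, measured at 540/590 nm. Rose Bengal sodium is the reference fluorophore for equivalence.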

Experiment [12] in a line: qHTS assay to test for compound auto fluorescence at 590 nm (red) in HepG2 cell free culture (AID 720684). The essentials: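 Cell-free; medium MEM + 10% FBS; compound or DMSO added by pintool; read Ex 540/Em 590 nm; Rose Bengal sodium as red reference fluorophore.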
The nature of experiment [13]: qHTS assay to test for compound auto fluorescence at 460 nm (blue) in HepG2 cell free culture (AID 720685). In short, it runs like this:
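Cell-free plates of MEM plus 10% FBS received 23 nL compound or DMSO vehicle; blue-channel (405/460 nm) intensity scored against triamterene as reference fluorophore.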

A short description of experiment [14]: qHTS assay to test for compound auto fluorescence at 460 nm (blue) in HepG2 cells (AID 720687). The essentials: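 Blue-channel autofluorescence (Ex/Em 405/460 nm, triamterene-equivalent) was measured after 1 hr compound exposure at 37 C, 5% CO2. Cells were HepG2, plated overnight at 37 C in MEM plus 10% FBS.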
The nature of experiment [15]: qHTS assay to identify small molecule antagonists of the glucocorticoid receptor (GR) signaling pathway - cell viability counter screen (AID 720693). Also: nearly all actives have a fitted effect of over 55% in size.
A short description of experiment [16]: qHTS assay to identify small molecule antagonists of the thyroid receptor (TR) signaling pathway - cell viability counter screen (AID 743064). Also: nearly all actives have a fitted effect of over 50% in size. Also: potency is read from the fitted curve at half-maximal effect. In short, it runs like this: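 Compounds were tested on GH3.TRE-Luc cells in the presence of T3 at 1 nM final. Following 23.5 h at 37 °C, cell viability was quantified by CellTiter-Fluor.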
Experiment [17] is described as follows: qHTS assay for small molecules that induce genotoxicity in human embryonic kidney cells expressing luciferase-tagged ATAD5 - cell viability (AID 651634; calls by dose curve; also: nearly all actives have a fitted effect of over 25% in size). The essentials: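 Cells (HEK293T, luciferase-tagged ATAD5) are seeded at 2,000 per well, dosed with compound or DMSO vehicle, and incubated 15.5 hr at 37C and 5% CO2. CellTiter-Fluor is added for 30 min before fluorescence is measured.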

Experiment [18] is described as follows: qHTS assay to identify aromatase inhibitors - cell viability counter screen (AID 743084).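 Also: cells stimulated with testosterone during compound exposure; nearly all actives have a fitted effect of over 55% in size.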
The nature of experiment [19]: qHTS assay for small molecules that induce genotoxicity in human embryonic kidney cells expressing luciferase-tagged ATAD5 (AID 651632). Also: nearly all actives have a fitted effect of over 15% in size. The essentials:
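Cells were seeded at 2,000 per well, dosed with compound, and incubated 16 hr at 37C in 5% CO2. Luciferase activity was then quantified after a 30 min room-temperature incubation with Amplite.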

A number with no mark means an inactive call. Results filed as inconclusive are left out. The source made the active and inactive calls. Unless noted, calls follow the shape of the dose curve; as a rule, active = well fitted curve in the direction sought with a large enough effect in the repeat runs; inconclusive = weak or mixed curves; inactive = no such curve, though single readings can be large; an effect the other way counts as inactive or inconclusive.

Aromatase (Homo sapiens), sequence (P11511 whole entry, looked up): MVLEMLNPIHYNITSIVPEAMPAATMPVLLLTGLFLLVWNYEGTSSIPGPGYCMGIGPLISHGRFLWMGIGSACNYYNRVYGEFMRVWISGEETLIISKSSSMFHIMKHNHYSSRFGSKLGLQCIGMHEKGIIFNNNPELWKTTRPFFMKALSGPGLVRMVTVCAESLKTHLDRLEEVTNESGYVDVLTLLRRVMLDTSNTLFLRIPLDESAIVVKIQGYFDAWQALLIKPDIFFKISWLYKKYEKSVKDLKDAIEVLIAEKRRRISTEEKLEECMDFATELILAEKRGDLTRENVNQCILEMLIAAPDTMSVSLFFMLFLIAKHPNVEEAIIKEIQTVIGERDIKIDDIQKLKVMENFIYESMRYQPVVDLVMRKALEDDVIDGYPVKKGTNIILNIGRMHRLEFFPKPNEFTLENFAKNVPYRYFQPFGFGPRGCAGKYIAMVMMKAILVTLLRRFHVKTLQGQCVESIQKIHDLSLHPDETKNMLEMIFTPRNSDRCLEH
Aryl hydrocarbon receptor (Homo sapiens), sequence (P35869 whole entry, looked up): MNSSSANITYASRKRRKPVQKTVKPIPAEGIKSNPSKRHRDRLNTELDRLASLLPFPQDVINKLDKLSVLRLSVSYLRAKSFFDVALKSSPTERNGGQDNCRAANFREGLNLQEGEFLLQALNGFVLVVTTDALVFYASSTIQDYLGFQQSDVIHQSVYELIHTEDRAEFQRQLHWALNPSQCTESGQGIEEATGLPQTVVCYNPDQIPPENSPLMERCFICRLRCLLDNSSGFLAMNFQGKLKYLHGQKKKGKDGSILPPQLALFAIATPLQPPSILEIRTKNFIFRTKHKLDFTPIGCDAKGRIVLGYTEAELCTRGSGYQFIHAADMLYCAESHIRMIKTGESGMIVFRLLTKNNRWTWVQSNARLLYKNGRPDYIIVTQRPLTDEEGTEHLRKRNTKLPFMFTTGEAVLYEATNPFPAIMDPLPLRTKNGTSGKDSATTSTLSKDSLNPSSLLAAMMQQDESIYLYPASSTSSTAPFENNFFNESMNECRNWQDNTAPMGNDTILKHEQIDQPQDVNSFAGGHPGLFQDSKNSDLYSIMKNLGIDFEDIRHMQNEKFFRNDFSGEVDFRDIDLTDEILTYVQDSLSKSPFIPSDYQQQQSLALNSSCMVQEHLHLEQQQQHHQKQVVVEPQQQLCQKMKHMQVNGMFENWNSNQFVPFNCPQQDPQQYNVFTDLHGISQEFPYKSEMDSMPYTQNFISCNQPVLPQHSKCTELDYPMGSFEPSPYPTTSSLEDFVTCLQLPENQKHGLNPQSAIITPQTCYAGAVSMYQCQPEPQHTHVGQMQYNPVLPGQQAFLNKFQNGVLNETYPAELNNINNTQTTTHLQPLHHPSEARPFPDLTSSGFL

Regarding `COc1cc2c(cc1OC)[C@@H]1CC(=O)[C@@H](CC(C)C)CN1CC2`, the Potency entry (with Aromatase (Homo sapiens); in [1]; in [2]; in experiment [3]; in [4]) was “inactive” throughout.

As to `CCCSc1cc(OC)c(CCN)cc1OC`, the Potency result in experiment [5], in experiment [7], in experiment [8], in experiment [9], in experiment [10] and in [13] was “inactive” each time. Moreover, the Potency entry in experiment [14] and in experiment [15] was “inactive” throughout. The molecule was classed as inactive in [6], in experiment [11] and in experiment [12]. Also, the Potency was 29 µM (active) in [16], 32.5 µM (active) with Aromatase (Homo sapiens) and 29 µM (active) in [1].

With `O=C1C[C@@H]2OCC=C3CN4CC[C@]56c7ccccc7N1[C@H]5[C@H]2[C@H]3C[C@H]46` (tested in a mixture with another compound), the Potency result in experiment [17], in [5], in experiment [7], in experiment [9], in [10] and in [13] was “inactive” in each case. Also, the Potency result (in experiment [14]; in [15]; in experiment [16]; with Aromatase (Homo sapiens); in experiment [18]) was “inactive” throughout. Moreover, the molecule was classed as inactive in experiment [6], in experiment [11] and in experiment [12].

As to `CN1CC[C@@]23CCCC[C@@H]2[C@@H]1Cc1ccc(O)cc13`, the Potency entry in experiment [19], in [17], in experiment [5], in experiment [7], in experiment [8] and in experiment [9] was “inactive” each time. Also, the Potency entry (in experiment [10]; in experiment [13]; in experiment [14]; in [15]; in [16]; with Aromatase (Homo sapiens)) was “inactive” in each case. Moreover, the Potency result in experiment [18] and in experiment [1] was “inactive” in each case. The molecule was classed as inactive in [6], in experiment [11] and in experiment [12].

Take `CC(=O)OC(C)=O`: the Potency entry in [1], in experiment [2], in [3] and in experiment [4] was “inactive” each time.

For the molecule `Clc1ccc(Cl)c(Cl)c1Cl`, the Potency entry (with Aromatase (Homo sapiens); in experiment [1]; in [3]; in [4]) was “inactive” each time.

For `C[C@H]1[C@H]2Cc3ccc(O)cc3[C@]1(C)CCN2CCc1ccccc1`, the Potency result in experiment [19], in experiment [17], in experiment [5], in experiment [7], in [8] and in experiment [9] was “inactive” throughout. For the same molecule, the Potency result (in experiment [10]; in experiment [13]; in [14]; in [15]; in the experiment with Aromatase (Homo sapiens); in [18]) was “inactive” each time. For the same molecule, the call in experiment [6], in [11] and in experiment [12] was inactive. Moreover, the Potency in experiment [16] was 30.4 µM (active); in [1] it was 12.1 µM (active).

In the case of `Cc1cc([N+](=O)[O-])ccc1N`, the Potency result (in the experiment with Aromatase (Homo sapiens); in experiment [1]; in experiment [2]; in [3]; in experiment [4]) was “inactive” throughout.

In the case of `C[C@H]1CC[C@]2(NC1)O[C@H]1C[C@H]3[C@@H]4CC[C@H]5C[C@@H](O)CC[C@]5(C)[C@H]4CC[C@]3(C)[C@H]1[C@@H]2C`, the Potency result in [19], in experiment [17], in [7], in experiment [9], in experiment [10] and in experiment [13] was “inactive” in each case. The Potency result (in [14]; in [15]; with Aromatase (Homo sapiens); in experiment [18]; in experiment [1]) was “inactive” throughout. In addition, the result in experiment [6] and in experiment [11] was inactive.

As for `O=C(Cl)c1cccc(C(=O)Cl)c1`, the Potency result (with Aromatase (Homo sapiens); in experiment [1]; in experiment [2]; in [3]; in experiment [4]) was “inactive” in each case.

Take `Brc1ccc(Oc2ccc(Br)cc2)cc1`: the Potency entry in experiment [2], in [3] and in experiment [4] was “inactive” throughout.

For the molecule `COc1cc([C@@H]2c3cc4c(cc3[C@H](O)[C@H]3COC(=O)[C@H]23)OCO4)cc(OC)c1OC`, the Potency entry (with Aromatase (Homo sapiens); in [2]; in experiment [3]; in experiment [4]) was “inactive” each time.
